As usually defined, the AC50 is the midpoint of the concentration-response curve, whichever way the signal moves.

Molecules are shown by their SMILES. “And” between values parts separate entries of the source, which are not always exact repeats. Equal entries are not always repeated. The source holds several records for some structures; these can differ, active in one and inactive in another. The source made the active and inactive calls. Rule for the calls: active = hit-call score of the fitted dose curve at least 0.9, where 1 is the maximum; inactive = score below 0.9.

The text below walks through data of PubChem BioAssay (EPA / NIEHS).

Test [1] concerns the target CCAAT/enhancer-binding protein beta (Homo sapiens) (UniProt P17676). The experiment in a line: ATG_C_EBP_CIS: Attagene CIS-FACTORIAL HepG2 Assay for human CCAAT/Enhancer Binding Protein (C/EBP) beta (AID 2282927). Particulars: HepG2 Attagene cis-factorial transcription factor reporter; actives raise or lower the signal. The gist of the method:
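HepG2 transiently transfected with multiplexed reporter units under cis-regulatory promoters reporting endogenous C/EBPb activity. After 24 h exposure, reporter mRNA assayed by RT-PCR, fluorescent labelling, HpaI digestion and capillary electrophoresis; bidirectional fitting versus DMSO.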

Test [2] is described as follows: ATG_CMV_CIS: Attagene CIS-FACTORIAL HepG2 Assay for human CMV (Internal Marker) (AID 2282928).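 Note: endpoint acts as a background internal control marker rather than a target.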 The conditions noted are these: HepG2 CMV promoter reporter, transcription factor profiling; actives raise or lower the signal. The method, boiled down:
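Cell system: HepG2, transiently transfected multiple reporter units under cis promoters. Exposure: 24 h. Detection: RT-PCR, FAM labeling, HpaI digestion, capillary electrophoresis. Analysis: bidirectional, DMSO baseline.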

The nature of test [3]: ATG_DR4_LXR_CIS: Attagene CIS-FACTORIAL HepG2 Assay for human Liver X Receptor (LXR), DR4 submotif (AID 2282929). The conditions noted are these: HepG2 Attagene DR4 cis-reporter, mRNA transcription; actives raise or lower the signal. The method, boiled down:
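DR4 cis-reporter in HepG2, 24 h exposure. Detection: RT-PCR, 6-FAM labelling, CE fragment analysis. Endpoint fitted bidirectionally, DMSO = baseline.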

For test [4], the target named is Aryl hydrocarbon receptor (Homo sapiens) (UniProt P35869). Briefly: ATG_Ahr_CIS: Attagene CIS-FACTORIAL HepG2 Assay for human Aryl Hydrocarbon Receptor (Ahr) (AID 2282930). Particulars: HepG2 AhR cis-factorial reporter transcription; actives raise or lower the signal. The method, boiled down: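 HepG2 cells transiently transfected with cis-element-driven multiplexed reporter units; endogenous AhR activity read as reporter mRNA 24 h after dosing, via RT-PCR, 6-FAM labelling, HpaI digestion and capillary electrophoresis. Bidirectional fit relative to DMSO.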

Test [5] in a line: ATG_AP_1_CIS: Attagene CIS-FACTORIAL HepG2 Assay for human Activator Protein 1 (AP-1) (AID 2282931). Particulars: HepG2 Attagene cis-factorial AP-1 reporter mRNA; actives raise or lower the signal. The gist of the method: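 Cis-regulated reporter units transiently expressed in HepG2 report endogenous transcription-factor activity. Signal: reporter mRNA at 24 h, via RT-PCR and fluorescent capillary electrophoresis. Endpoint derived by bidirectional fitting, DMSO as negative control.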

A short description of test [6]: ATG_AP_2_CIS: Attagene CIS-FACTORIAL HepG2 Assay for human Activator Protein 2 (AP-2) (AID 2282932). Particulars: HepG2 AP-2 cis-reporter, Attagene transcription factor profiling; actives raise or lower the signal. The method, boiled down:
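Multiplexed mRNA reporter assay in HepG2: cis-regulated units report endogenous factor activity after 24 h treatment. Fluorescence from capillary electrophoresis of RT-PCR products gives the signal, with DMSO as baseline.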

Test [7] is described as follows: ATG_BRE_CIS: Attagene CIS-FACTORIAL HepG2 Assay for human Bone Morphogenetic Protein (BMP) Response Element (BRE) (AID 2282933). Particulars: HepG2 BMP response element reporter, Attagene transcription factor profiling; actives raise or lower the signal. The method, boiled down: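 After a 24 h chemical treatment, transiently transfected HepG2 cells were lysed for RNA; reporter transcripts were quantified by fluorescent RT-PCR and capillary electrophoresis, normalised to DMSO.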

The target in test [8] is Retinoic acid receptor alpha (Homo sapiens) (UniProt P10276). The experiment in a line: ATG_DR5_RAR_CIS: Attagene CIS-FACTORIAL HepG2 Assay for human Retinoic Acid Receptor Alpha (RARE), DR5 submotif (AID 2282934).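 For AC50: reporter responds to endogenous RAR alpha beta and gamma in HepG2 not RARA alone.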 Particulars: HepG2 Attagene cis-factorial RARE DR5 reporter, mRNA; actives raise or lower the signal. The gist of the method: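 HepG2 cells transiently transfected with multiplexed reporter units; DR5 cis-element drives reporter through endogenous transcription factors. After 24 h dosing, reporter mRNA quantified by RT-PCR, fluorescent labeling, HpaI digestion and capillary electrophoresis; bidirectional fitting versus DMSO.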

Test [9] has as its target Transcription factor E2F1 (Homo sapiens) (UniProt Q01094). Briefly: ATG_E2F_CIS: Attagene CIS-FACTORIAL HepG2 Assay for human E2F Transcription Factor 1 (AID 2282935). Particulars: HepG2 Attagene cis-reporter, E2F reporter RNA transcripts; actives raise or lower the signal. The gist of the method:
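Measures reporter transcript levels via RT-PCR with capillary electrophoresis detection in HepG2 cells harboring cis-regulated reporter units; 24 h post-dose; bidirectional curve fitting with DMSO as baseline.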

Aryl hydrocarbon receptor (Homo sapiens), sequence (P35869 whole entry, looked up): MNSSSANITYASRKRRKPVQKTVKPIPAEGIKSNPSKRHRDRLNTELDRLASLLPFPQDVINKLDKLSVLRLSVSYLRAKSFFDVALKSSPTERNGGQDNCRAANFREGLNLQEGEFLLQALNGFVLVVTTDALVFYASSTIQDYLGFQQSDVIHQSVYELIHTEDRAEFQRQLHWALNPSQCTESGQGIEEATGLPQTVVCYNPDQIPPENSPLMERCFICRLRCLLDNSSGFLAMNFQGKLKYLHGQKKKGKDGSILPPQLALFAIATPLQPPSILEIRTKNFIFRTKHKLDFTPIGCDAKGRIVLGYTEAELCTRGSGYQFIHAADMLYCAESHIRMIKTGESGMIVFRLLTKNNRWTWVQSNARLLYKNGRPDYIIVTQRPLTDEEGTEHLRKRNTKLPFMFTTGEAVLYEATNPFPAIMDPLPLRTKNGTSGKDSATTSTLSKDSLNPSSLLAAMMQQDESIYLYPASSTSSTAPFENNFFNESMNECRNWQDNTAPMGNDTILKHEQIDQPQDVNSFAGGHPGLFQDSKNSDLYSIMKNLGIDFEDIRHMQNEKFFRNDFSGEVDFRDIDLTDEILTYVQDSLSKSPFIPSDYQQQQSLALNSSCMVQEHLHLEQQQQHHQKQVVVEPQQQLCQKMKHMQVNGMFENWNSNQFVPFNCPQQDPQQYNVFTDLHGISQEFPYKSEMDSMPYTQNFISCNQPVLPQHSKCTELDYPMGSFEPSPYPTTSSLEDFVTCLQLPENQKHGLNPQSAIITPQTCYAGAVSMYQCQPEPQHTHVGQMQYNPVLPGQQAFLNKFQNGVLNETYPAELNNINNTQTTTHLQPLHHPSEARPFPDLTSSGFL
CCAAT/enhancer-binding protein beta (Homo sapiens), sequence (P17676 whole entry, looked up): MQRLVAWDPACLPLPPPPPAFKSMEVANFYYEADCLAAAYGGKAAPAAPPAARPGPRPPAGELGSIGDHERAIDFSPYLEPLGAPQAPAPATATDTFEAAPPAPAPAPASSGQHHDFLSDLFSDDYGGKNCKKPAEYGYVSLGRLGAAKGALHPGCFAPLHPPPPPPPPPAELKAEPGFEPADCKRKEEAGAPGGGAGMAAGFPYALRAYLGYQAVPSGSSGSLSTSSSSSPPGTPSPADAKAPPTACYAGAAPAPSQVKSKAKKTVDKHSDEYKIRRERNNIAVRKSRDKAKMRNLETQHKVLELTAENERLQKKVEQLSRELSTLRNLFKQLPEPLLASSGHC
Transcription factor E2F1 (Homo sapiens), sequence (Q01094 whole entry, looked up): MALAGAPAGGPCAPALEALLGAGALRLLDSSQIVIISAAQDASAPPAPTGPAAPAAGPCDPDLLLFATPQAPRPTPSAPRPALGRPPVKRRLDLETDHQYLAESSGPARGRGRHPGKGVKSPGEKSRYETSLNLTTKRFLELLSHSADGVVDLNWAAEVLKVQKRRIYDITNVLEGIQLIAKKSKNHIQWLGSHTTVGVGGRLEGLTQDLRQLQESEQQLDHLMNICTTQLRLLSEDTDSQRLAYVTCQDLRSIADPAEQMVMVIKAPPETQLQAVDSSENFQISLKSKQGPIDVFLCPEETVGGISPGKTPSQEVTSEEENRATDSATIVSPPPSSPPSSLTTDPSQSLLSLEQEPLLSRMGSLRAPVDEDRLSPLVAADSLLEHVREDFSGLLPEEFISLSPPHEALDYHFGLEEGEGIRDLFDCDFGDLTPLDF
Retinoic acid receptor alpha (Homo sapiens), sequence (P10276 whole entry, looked up): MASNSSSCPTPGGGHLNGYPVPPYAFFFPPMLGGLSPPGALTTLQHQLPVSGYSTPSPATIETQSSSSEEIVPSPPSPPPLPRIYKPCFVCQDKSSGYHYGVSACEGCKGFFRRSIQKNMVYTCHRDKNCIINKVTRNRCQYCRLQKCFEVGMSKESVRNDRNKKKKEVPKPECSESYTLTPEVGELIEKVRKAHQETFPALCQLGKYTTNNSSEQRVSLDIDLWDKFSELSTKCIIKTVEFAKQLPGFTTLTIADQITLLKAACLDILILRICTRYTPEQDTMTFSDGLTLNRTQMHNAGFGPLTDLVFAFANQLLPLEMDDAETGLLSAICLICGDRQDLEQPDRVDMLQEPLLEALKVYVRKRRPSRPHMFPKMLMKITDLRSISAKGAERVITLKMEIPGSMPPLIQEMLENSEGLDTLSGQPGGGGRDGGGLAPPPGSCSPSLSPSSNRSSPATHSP

With `Oc1c(I)cc(I)cc1I`, the result in test [1], in [3], in test [5], in test [8] and in [9] was inactive. Besides, the AC50 is 49.3 µM (active) in [2], 34.5 µM (active) in [4], 63.7 µM (active) in test [6] and 43.2 µM (active) in test [7].
For `CC(=O)C(Cl)C(=O)N(C)C` (stereo not given), the result in test [1], in test [2], in [3], in test [4], in test [5] and in test [7] was inactive. The outcome in [9] was inactive.
For the molecule `COc1cc(OC)nc(NC(=O)NS(=O)(=O)c2ncccc2C(=O)N(C)C)n1`, the outcome in [1], in test [3], in test [4], in [5], in [6] and in [7] was inactive. Moreover, in test [9], the result was inactive.
As to `CCCCP(CCCC)CCCC`, the outcome in [1], in [2], in test [3], in test [4], in test [5] and in [6] was inactive. In addition, the molecule was classed as inactive in test [7] and in test [9].
Regarding `Nc1ccc(-c2ccc(N)c(Cl)c2)cc1Cl`, the result in test [1], in [3], in test [5], in test [6], in test [7] and in test [9] was inactive. In addition, the AC50 was 2.15 µM (active) in test [2] and 6.23 µM (active) in test [4].
Turning to `O=C(c1ccccc1)C(Cl)Cl`, the result in test [1], in test [4], in [6], in [7], in test [8] and in test [9] was inactive. Besides, the values for the concentration at half-maximal activity (AC50) in test [3] and in [5] were 8.03 µM (active) and 53.4 µM (active), respectively.
Turning to `COP(=S)(OC)Oc1ccc(S(=O)(=O)N(C)C)cc1`, the result in test [1], in test [2], in test [3], in test [4], in test [5] and in [7] was inactive. Also, the molecule was called inactive in test [8] and in [9].
For the molecule `COC(=O)Cc1ccccc1`, the result in test [2], in test [3], in [4], in test [5], in test [6] and in test [7] was inactive. The result in [8] and in [9] was inactive.
As to `COC(=O)c1sccc1S(=O)(=O)NC(=O)Nc1nc(C)nc(OC)n1`, the result in test [1], in test [3], in test [4], in [5], in test [7] and in test [8] was inactive. Moreover, in test [9], the molecule was called inactive.
Consider `CC1CN1P(=O)(N1CC1C)N1CC1C` (stereo not given), for which the result in test [2], in test [3], in test [4], in [5], in test [6] and in test [7] was inactive. In addition, the molecule was classed as inactive in test [9].
Turning to `C[C@]12CC[C@H](O)CC1=CC[C@@H]1[C@@H]2CC[C@]2(C)C(=O)CC[C@@H]12`, the result in [1], in test [3], in test [4], in [5], in test [6] and in [7] was inactive. Besides, the molecule was classed as inactive in test [8] and in test [9]. Also, the concentration at half-maximal activity (AC50) in [2] was 27.7 µM (active).
Take `c1cc[c]([Hg][c]2ccccc2)cc1`: the AC50 in test [1] is 21.3 µM (active). In addition, the call in [3], in test [4], in test [6], in test [7], in test [8] and in test [9] was inactive.
As to `COc1ccc(OC)c(C=O)c1`, the outcome in test [1], in test [2], in test [3], in test [4], in test [5] and in [6] was inactive. The call in test [7], in test [8] and in [9] was inactive.
Regarding `O=C(Cl)c1ccc(Cl)cc1`, the result in [1], in test [2], in test [3], in [4], in test [7] and in test [8] was inactive. The result in test [9] was inactive.
With `O=C(O)C(F)(F)C(F)(F)C(F)(F)C(F)(F)C(F)(F)C(F)(F)C(F)(F)C(F)(F)C(F)(F)C(F)(F)F`, the AC50 in test [3] is 24.6 µM (active) and 13.1 µM (active); in test [5], 23.9 µM (active); in [6], 55.8 µM (active); in test [8], 129 µM (active). The outcome in test [4], in [5], in test [6], in [7], in test [8] and in test [9] was inactive.
On to `Cc1ccc2ccccc2c1C`, for which the outcome in test [1], in test [2], in test [3], in test [6], in test [7] and in test [8] was inactive. For the same molecule, the outcome in [9] was inactive. In addition, the AC50 in test [4] is 6.24 µM (active).
On to `COS(=O)(=O)c1ccc(C)cc1`, for which the result in [1], in test [3], in [4], in test [5], in [6] and in test [7] was inactive. Further, the call in test [8] and in test [9] was inactive.
